Measurements as given in article PMC11062922 (Nature Chemical Biology, 2023).
Where two headings read alike, the source gives them in different places.

What was measured:
[1] = test system: TNIK; settings: read-out: apparent Kd, n = 1
[2] = test system: ULK3; settings: read-out: apparent Kd, n = 1

Question: Lestaurtinib was tested. Which potency estimated from few doses ([1]; compound concentrations:100 nM and 1000 nM (sheet 'Lestaurtinib' of Supplementary Table 1),run:Lestaurtinib_02795_R2,Plate:MR022) did it give?
Answer: Its potency estimated from few doses is 0.154 µM.

Question: What about the potency estimated from few doses ([1]; compound concentrations:100 nM and 1000 nM (sheet 'Lestaurtinib' of Supplementary Table 1),run:Lestaurtinib_02795_R3,Plate:MR022) of the same substance?
Answer: The potency estimated from few doses was 0.504 µM.

Question: And the potency estimated from few doses ([1]; compound concentrations:100 nM and 1000 nM (sheet 'Lestaurtinib' of Supplementary Table 1),run:Lestaurtinib_02802_R1,Plate:MR029)?
Answer: The potency estimated from few doses was 0.121 µM.

Question: And the potency estimated from few doses ([1]; compound concentrations:100 nM and 1000 nM (sheet 'Lestaurtinib' of Supplementary Table 1),run:Lestaurtinib_02802_R2,Plate:MR029)?
Answer: The potency estimated from few doses was 0.141 µM.

Question: And the potency estimated from few doses ([1]; compound concentrations:100 nM and 1000 nM (sheet 'Lestaurtinib' of Supplementary Table 1),run:Lestaurtinib_02896_R1,Plate:MR030)?
Answer: Its potency estimated from few doses is 0.444 µM.

Question: What about the potency estimated from few doses ([1]; compound concentrations:100 nM and 1000 nM (sheet 'Lestaurtinib' of Supplementary Table 1),run:Lestaurtinib_02896_R2,Plate:MR030) of the same substance?
Answer: The potency estimated from few doses was 0.356 µM.

Question: What about the potency estimated from few doses ([1]; compound concentrations:100 nM and 1000 nM (sheet 'Lestaurtinib' of Supplementary Table 1),run:Lestaurtinib_02896_R3,Plate:MR030) of the same substance?
Answer: The potency estimated from few doses was 0.484 µM.

Question: And the potency estimated from few doses ([1]; compound concentrations:100 nM and 1000 nM (sheet 'Lestaurtinib' of Supplementary Table 1),run:Lestaurtinib_03172_R2,Plate:MR031)?
Answer: Its potency estimated from few doses is 0.157 µM.

Question: What about the potency estimated from few doses ([1]; compound concentrations:100 nM and 1000 nM (sheet 'Lestaurtinib' of Supplementary Table 1),run:Lestaurtinib_03172_R3,Plate:MR031) of the same substance?
Answer: The potency estimated from few doses was 0.561 µM.

Question: What about the potency estimated from few doses ([1]; compound concentrations:100 nM and 1000 nM (sheet 'Lestaurtinib' of Supplementary Table 1),run:Lestaurtinib_03252_R1,Plate:MR032) of the same substance?
Answer: Its potency estimated from few doses is 0.143 µM.

Question: What about the potency estimated from few doses ([1]; compound concentrations:100 nM and 1000 nM (sheet 'Lestaurtinib' of Supplementary Table 1),run:Lestaurtinib_03260_R1,Plate:MR033) of the same substance?
Answer: Its potency estimated from few doses is 0.428 µM.

Question: And the potency estimated from few doses ([1]; compound concentrations:100 nM and 1000 nM (sheet 'Lestaurtinib' of Supplementary Table 1),run:Lestaurtinib_03260_R2,Plate:MR033)?
Answer: The potency estimated from few doses was 0.808 µM.

Question: What about the potency estimated from few doses ([1]; compound concentrations:100 nM and 1000 nM (sheet 'Lestaurtinib' of Supplementary Table 1),run:Lestaurtinib_03260_R3,Plate:MR033) of the same substance?
Answer: The potency estimated from few doses was 0.717 µM.

Question: What about the potency estimated from few doses ([2]; compound concentrations:100 nM and 1000 nM (sheet 'Lestaurtinib' of Supplementary Table 1),run:Lestaurtinib_02339_R1,Plate:MR001) of the same substance?
Answer: The potency estimated from few doses was 0.27 µM.

Question: And the potency estimated from few doses ([2]; compound concentrations:100 nM and 1000 nM (sheet 'Lestaurtinib' of Supplementary Table 1),run:Lestaurtinib_02339_R3,Plate:MR001)?
Answer: The potency estimated from few doses was 0.265 µM.

Question: And the potency estimated from few doses ([2]; compound concentrations:100 nM and 1000 nM (sheet 'Lestaurtinib' of Supplementary Table 1),run:Lestaurtinib_02364_R1,Plate:MR002)?
Answer: Its potency estimated from few doses is 0.301 µM.

Question: What about the potency estimated from few doses ([2]; compound concentrations:100 nM and 1000 nM (sheet 'Lestaurtinib' of Supplementary Table 1),run:Lestaurtinib_02364_R2,Plate:MR002) of the same substance?
Answer: Its potency estimated from few doses is 0.295 µM.

Question: What about the potency estimated from few doses ([2]; compound concentrations:100 nM and 1000 nM (sheet 'Lestaurtinib' of Supplementary Table 1),run:Lestaurtinib_02367_R1,Plate:MR003) of the same substance?
Answer: Its potency estimated from few doses is 0.146 µM.

Question: And the potency estimated from few doses ([2]; compound concentrations:100 nM and 1000 nM (sheet 'Lestaurtinib' of Supplementary Table 1),run:Lestaurtinib_02367_R2,Plate:MR003)?
Answer: The potency estimated from few doses was 0.218 µM.

Question: What about the potency estimated from few doses ([2]; compound concentrations:100 nM and 1000 nM (sheet 'Lestaurtinib' of Supplementary Table 1),run:Lestaurtinib_02367_R3,Plate:MR003) of the same substance?
Answer: Its potency estimated from few doses is 0.228 µM.

Question: What about the potency estimated from few doses ([2]; compound concentrations:100 nM and 1000 nM (sheet 'Lestaurtinib' of Supplementary Table 1),run:Lestaurtinib_02381_R1,Plate:MR004) of the same substance?
Answer: The potency estimated from few doses was 0.154 µM.

Question: And the potency estimated from few doses ([2]; compound concentrations:100 nM and 1000 nM (sheet 'Lestaurtinib' of Supplementary Table 1),run:Lestaurtinib_02407_R1,Plate:MR005)?
Answer: The potency estimated from few doses was 0.137 µM.

Question: And the potency estimated from few doses ([2]; compound concentrations:100 nM and 1000 nM (sheet 'Lestaurtinib' of Supplementary Table 1),run:Lestaurtinib_02422_R1,Plate:MR006)?
Answer: Its potency estimated from few doses is 0.113 µM.

Question: And the potency estimated from few doses ([2]; compound concentrations:100 nM and 1000 nM (sheet 'Lestaurtinib' of Supplementary Table 1),run:Lestaurtinib_02422_R2,Plate:MR006)?
Answer: Its potency estimated from few doses is 0.0605 µM.

Question: What about the potency estimated from few doses ([2]; compound concentrations:100 nM and 1000 nM (sheet 'Lestaurtinib' of Supplementary Table 1),run:Lestaurtinib_02422_R3,Plate:MR006) of the same substance?
Answer: Its potency estimated from few doses is 0.134 µM.

Question: And the potency estimated from few doses ([2]; compound concentrations:100 nM and 1000 nM (sheet 'Lestaurtinib' of Supplementary Table 1),run:Lestaurtinib_02437_R1,Plate:MR007)?
Answer: The potency estimated from few doses was 0.239 µM.

Question: What about the potency estimated from few doses ([2]; compound concentrations:100 nM and 1000 nM (sheet 'Lestaurtinib' of Supplementary Table 1),run:Lestaurtinib_02437_R2,Plate:MR007) of the same substance?
Answer: The potency estimated from few doses was 0.253 µM.

Question: What about the potency estimated from few doses ([2]; compound concentrations:100 nM and 1000 nM (sheet 'Lestaurtinib' of Supplementary Table 1),run:Lestaurtinib_02437_R3,Plate:MR007) of the same substance?
Answer: The potency estimated from few doses was 0.0225 µM.

Question: What about the potency estimated from few doses ([2]; compound concentrations:100 nM and 1000 nM (sheet 'Lestaurtinib' of Supplementary Table 1),run:Lestaurtinib_02438_R2,Plate:MR008) of the same substance?
Answer: The potency estimated from few doses was 0.236 µM.

Question: And the potency estimated from few doses ([2]; compound concentrations:100 nM and 1000 nM (sheet 'Lestaurtinib' of Supplementary Table 1),run:Lestaurtinib_02438_R3,Plate:MR008)?
Answer: Its potency estimated from few doses is 0.286 µM.

Question: What about the potency estimated from few doses ([2]; compound concentrations:100 nM and 1000 nM (sheet 'Lestaurtinib' of Supplementary Table 1),run:Lestaurtinib_02443_R1,Plate:MR009) of the same substance?
Answer: Its potency estimated from few doses is 0.231 µM.

Question: And the potency estimated from few doses ([2]; compound concentrations:100 nM and 1000 nM (sheet 'Lestaurtinib' of Supplementary Table 1),run:Lestaurtinib_02443_R2,Plate:MR009)?
Answer: The potency estimated from few doses was 0.239 µM.

Question: What about the potency estimated from few doses ([2]; compound concentrations:100 nM and 1000 nM (sheet 'Lestaurtinib' of Supplementary Table 1),run:Lestaurtinib_02443_R3,Plate:MR009) of the same substance?
Answer: The potency estimated from few doses was 0.196 µM.

Question: And the potency estimated from few doses ([2]; compound concentrations:100 nM and 1000 nM (sheet 'Lestaurtinib' of Supplementary Table 1),run:Lestaurtinib_02473_R1,Plate:MR010)?
Answer: The potency estimated from few doses was 0.232 µM.

Question: And the potency estimated from few doses ([2]; compound concentrations:100 nM and 1000 nM (sheet 'Lestaurtinib' of Supplementary Table 1),run:Lestaurtinib_02473_R2,Plate:MR010)?
Answer: Its potency estimated from few doses is 0.253 µM.

Question: What about the potency estimated from few doses ([2]; compound concentrations:100 nM and 1000 nM (sheet 'Lestaurtinib' of Supplementary Table 1),run:Lestaurtinib_02482_R1,Plate:MR011) of the same substance?
Answer: Its potency estimated from few doses is 0.24 µM.
